Values joined by “and” are separate entries in the source; they are usually repeats but may differ in a detail not shown here. Equal values may be shown once. Records with an inconclusive call do not appear. Entries that show only a call come without a potency. More than one record can exist for a structure, and the calls need not agree. Active and inactive are the calls of the source. Calls come from the whole dose curve; as a rule, active = well fitted cell-killing curve with a large enough effect in the repeat runs; inconclusive = weak or mixed curves, or effect the other way; inactive = no such curve, though single readings can be large or run the other way. Starred links: 1 amine or outer side, 2 acyl side, 3 side chain; linkers in the order of their positions; H or OH if unused. Positions of bridges follow the written chain, without caps; N, C: chain ends. Non-standard residues stand in square brackets, D forms with d. Residues, ends and D or L forms follow the SMILES beside them. Chains are numbered I, II in the order given. Actinocin(9to1) = Cc1c2oc3c(C)ccc(C(=O)[*:1])c3nc-2c(C(=O)[*:2])c(N)c1=O; NMeV = CN[C@H](C(=O)O)C(C)C; Sar = CNCC(=O)O
Experiment: qHTS assay to identify small molecule antagonists of the retinoid-related orphan receptor gamma (ROR-gamma) signaling pathway - cell viability counter screen (AID 1159520); note: nearly all actives have a fitted effect of over 50% in size
Details: Tet-on RORgamma CHO cells viability, ATP luminescence, 16 h; series mostly up to 92.4 µM
From the text: U.S. Tox21 Program National Center for Advancing Translational Sciences [NCATS] NIH Chemical Genomics Center [NCGC] U.S. Environmental Protection Agency [EPA] National Institutes of Environmental Health Sciences [NIEHS] National Toxicology Program [NTP] U.S. Food and Drug Administration [FDA] Tox21 Assay Overview: Nuclear steroid hormone receptors are involved in many biological processes including inflammatory responses, cell proliferation, and apoptosis. Environmental factors or compounds disrupting these nuclear receptor pathways and gene expression may promote susceptibility to immunotoxicants and autoimmune diseases. One important group of these expression factors are the retinoid-related orphan receptors. To assess compounds that may interfere with the retinoid-related orphan receptor gamma (ROR-gamma) transcription factor, a cell-based luciferase assay was used. The CHO cell-based assay utilizes a TET-inducible ROR expression factor and ROR response element-LUC reporter gene. Reporter gene activity was induced using Doxycycline Hyclate and measured after 16 hr incubation. Tet-on ROR gamma CHO cells were used to screen against the Tox21 10K compound library for cytotoxicity by measuring the viability of the cells based on the quantitation of the ATP.
Tox21 Assay Protocol Summary: Tet-on ROR gamma CHO cells were dispensed at 1,000 cells in 4 uL of culture medium per well into white wall/solid bottom 1536-well plates using a Multidrop Combi (Thermo Scientific, Waltham, MA) dispenser. Following incubation at 37 C and 5% CO2 for 4 hr, 23 nL of compounds dissolved in DMSO, positive controls or DMSO only were transferred by a Pintool station (Kalypsys, San Diego, CA) and after 2 hr incubation at 37 C, one ul of 1 uM (final concentration) of Doxycycline Hyclate was added to all the wells by using a Flying Reagent Dispenser (FRD) (Aurora Discovery, San Diego, CA). After 16 hr incubation at 37 C and 5% CO2, 5 uL of CellTiter-Glo reagent (Promega Corporation, Madison, WI) was added to each assay plate using FRD. After 30 min incubation at room temperature, luminescence was quantified on a ViewLux plate reader (Perkin Elmer, Waltham, MA).
Potency is the fitted concentration of half-maximal effect.

Compound	Potency	activity, negative = cytotoxicity
CC(=O)N[C@@H](CS)C(=O)O	inactive	–
CCCCCCCCCCCCc1ccccc1O	60.3 µM (active) and 27.3 µM (active)	–
CC(C(O)c1ccc(O)cc1)N1CCC(Cc2ccccc2)CC1 (stereo not given)	inactive	–
Cc1scc2c1N(C(=O)CN1CCN(C)CC1)c1ccccc1NC2=O	inactive	–
O=C1CC2(CCCC2)CC(=O)N1CCCCN1CCN(c2ncccn2)CC1	inactive	–
CC(C)(C)NCC(O)c1cc(O)cc(O)c1 (stereo not given)	inactive	–
O=C1Nc2ccccc2C1(c1ccc(O)cc1)c1ccc(O)cc1	inactive	–
C[N+]1([O-])CCOCC1	inactive	–
COc1ccc(CCN2CCC(Nc3nc4ccccc4n3Cc3ccc(F)cc3)CC2)cc1	17.6 µM (active) and 26.6 µM (active)	–
CCCOC(=O)c1cc(O)c(O)c(O)c1	inactive	–
Cc1cc(C2(c3cc(C)c(O)cc3C)OS(=O)(=O)c3ccccc32)c(C)cc1O	inactive	–
COc1ccc(CCN(C)CCCC(C#N)(c2ccc(OC)c(OC)c2)C(C)C)cc1OC (stereo not given)	inactive	–
Cc1ccc(S(=O)(=O)Oc2ccc(N=Nc3ccc(-c4ccc(N=Nc5c(O)ccc6cc(S(=O)(=O)O)cc(S(=O)(=O)O)c56)c(C)c4)cc3C)cc2)cc1	inactive	–
C=C(C)C1CC=C(C)C(OC(C)=O)C1 (stereo not given)	inactive	–
CCc1cc(C(C)(C)C)c(O)c(C(C)(C)C)c1	inactive	–
CC(=O)CC(=O)Nc1ccc2[nH]c(=O)[nH]c2c1	inactive	–
NC(Cc1ccc(Cl)cc1)C(=O)O (stereo not given)	–	3.35% [at 0.349 µM] (inactive)
Nc1cc(S(=O)(=O)O)cc2cc(S(=O)(=O)O)cc(O)c12	inactive	–
OCCN1CCNCC1	60.5 µM (active) and inactive	–
CCn1cc(C(=O)O)c(=O)c2cc(F)c(N3CCNC(C)C3)c(F)c21 (stereo not given)	inactive	–

Compound	Potency	activity, negative = cytotoxicity
O=C(O[C@@H]1Cc2c(O)cc(O)cc2O[C@@H]1c1cc(O)c(O)c(O)c1)c1cc(O)c(O)c(O)c1	inactive	–
Nc1ccc(O)cc1	63.5 µM (active) and inactive	–
Oc1c(Cl)cc(Cl)c(Cl)c1Cc1c(O)c(Cl)cc(Cl)c1Cl	1.53 µM (active) and 1.93 µM (active) and 1.68 µM (active)	–
NNCCc1ccccc1	inactive	–
O=Cc1ccc(Cl)cc1	inactive	–
Cc1c2oc3c(C)ccc(C(=O)N[C@@H]4C(=O)N[C@H](C(C)C)C(=O)N5CCC[C@H]5C(=O)N(C)CC(=O)N(C)[C@@H](C(C)C)C(=O)O[C@@H]4C)c3nc-2c(C(=O)N[C@@H]2C(=O)N[C@H](C(C)C)C(=O)N3CCC[C@H]3C(=O)N(C)CC(=O)N(C)[C@@H](C(C)C)C(=O)O[C@@H]2C)c(N)c1=O (I: T[dV]P[Sar][NMeV] / II: T[dV]P[Sar][NMeV]; ester I:1-I:C, II:1-II:C; linker I:N-II:N via Actinocin(9to1))	59.4 nM (active) and 59.6 nM (active)	–
CCCCN(CCO)CCCC	inactive	–
CCCCOCCOC(=O)c1ccccc1C(=O)OCCOCCCC	inactive	–
Oc1ccc(Cl)cc1Cc1cc(Cl)ccc1O	24.8 µM (active)	–
CC(C)(O)CCC(C)(C)O	inactive	–
CC(=O)O[C@]1(C(C)=O)CC[C@H]2[C@@H]3C[C@H](C)C4=CC(=O)CC[C@]4(C)[C@H]3CC[C@@]21C	inactive	–
O=C(O)c1cn(-c2ccc(F)cc2)c2cc(N3CCNCC3)c(F)cc2c1=O	inactive	–
Cc1cc(OCCOCC[N+](C)(C)Cc2ccccc2)ccc1C(C)(C)CC(C)(C)C	68.2 µM (active) and 29.8 µM (active)	–
Cc1cccc2n[nH]nc12	inactive	–
C=CC(=O)OCCCCCCOC(=O)C=C	inactive	–
CCOc1ccccc1C(N)=O	inactive	–
CCCCCC(=O)O[C@]1(C(C)=O)CC[C@H]2[C@@H]3CCC4=CC(=O)CC[C@]4(C)[C@H]3CC[C@@]21C	60.7 µM (active)	–
O=C(O)CCc1ccccc1	inactive	–
CCC(CO)(CO)COCC(CC)(CO)CO	inactive	–
O=C1NCC2(CCN(CCc3ccccc3)CC2)O1	inactive	–
